# Data: PubChem BioAssay
# Experiment: probe aCHRDL2 binding to arrayed compounds – biochemical, biotinylated probe, 635/667 nm fluorescence, primary screen (AID 1100)
# Conditions: small-molecule microarray, higher = more signal
row,SMILES,composite z-score
1,CC1CC/C=C\[C@H]2OC34C=CCN(CCN5CCOCC5)C(=O)[C@H]3N(CCCO)C(=O)[C@@H]4C2C(=O)O1 (stereo not given in full),-0.141
2,COC(=O)C[C@H]1O[C@@]2(C[C@@H]1[Si](C)(C)C)C(=O)N(C)c1ccccc12,-0.52
3,O=C1C2C=CC(C(O)c3cccs3)N(Nc3ccc([N+](=O)[O-])cc3)C2C(=O)N1c1ccccc1 (stereo not given),0.25
4,Cc1ccc(S[C@]2(C(=O)NCc3ccccc3)CC(=O)N(Cc3ccccc3C(F)(F)F)[C@@H]2c2ccc(CO)cc2)cc1,0.984
5,O=C1[C@H]2C=C(I)[C@H](C[C@@H]2c2ccccc2)[C@@]12CO2,-0.197
6,C=CC[C@@]12N=C(c3ccc(OCCCO)cc3)O[C@@H]1c1ccccc1N(CCC)C2=O,0.952
7,C=CCC(OC(C)=O)[C@@H]1[C@@H](N(Cc2cccc3ccccc23)C(=O)c2ccc(-c3ccccc3)cc2)c2cc(OCCCO)ccc2N1C(=O)Cc1ccc2ccccc2c1 (stereo not given in full),0.428
8,CCOC(=O)C1=CC[C@@H](c2ccccc2)N(S(=O)(=O)c2ccc(C)cc2)[C@H]1c1ccccc1I,1.13
9,O=C1O[C@H](c2ccccc2)[C@H](c2ccccc2)N2[C@H]1[C@@H](C(=O)O)[C@]1(C(=O)Nc3ccc(C#CCCO)cc31)[C@H]2c1ccc(OCCO)cc1,0.834
10,COc1ccc(C(O)C2C=CC3C(=O)NC(=O)C3N2Nc2ccc(Cl)cc2Cl)c2ccccc12 (stereo not given),1.15
11,COCCCNC(=O)[C@@]1(CCC(=O)OC(C)(C)C)COC(c2ccc(OCCCO)cc2)=N1,0.523
12,NC(=O)N1C(=O)C2C(C1=O)C1C=C(CCCO)C2C(C2CC2)N1Cc1sc2ccccc2c1Cl (stereo not given),0.256
13,C=CCOC(=O)[C@@H]1[C@H]2C(=O)O[C@H](c3ccccc3)[C@H](c3ccccc3)N2[C@H](c2ccc(OCCOC(=O)[C@H]3C[C@H]4C(=O)N[C@@H](CCCCN(C)C)C(=O)N4[C@H]3c3ccc(O)cc3)cc2)[C@@]12C(=O)Nc1ccc(I)cc12,-0.13
14,CCCC=C(CCC)[C@@H](NC(=O)c1ccc(C(F)(F)F)cc1)c1ccc(C(F)(F)F)cc1,1.09
15,COc1cc(C(O)C2C=CC3C(=O)N(c4ccccc4)C(=O)C3N2Nc2ccccc2)cc(OC)c1OC (stereo not given),1.13
16,CC(=O)OCC1C2CC[C@H]3C(OCc4ccc(F)cc4C(F)(F)F)OC[C@]4(C)[C@H]3C2=C(CN4C(=O)OC(C)(C)C)[C@H](C)C1COC(C)=O (stereo not given in full),1.06
17,COC(=O)[C@@]1(Cc2ccc(F)cc2)[C@H]2c3cc(C(=O)N4CCCC4)n(Cc4cc(F)cc5c4OCOC5)c3C[C@H]2CN1C(=O)c1ccccc1,1.06
18,C[C@@H]1ON(c2ccccc2)[C@H](c2ccccc2)[C@H]1C(=O)O,-0.269

row,SMILES,composite z-score
1,C=CCC(OC(C)=O)[C@@H]1[C@@H](N(Cc2cc3ccccc3o2)C(=O)Cc2ccc(OC)cc2)c2cc(OCCCO)ccc2N1C(=O)c1ccc2ccccc2n1 (stereo not given in full),0.393
2,COC(=O)[C@@]1(Cc2ccc(OC)cc2)[C@H]2c3cc(C(=O)N4CCCC4)n(Cc4c(CO)[nH]cc(C)c4=O)c3C[C@H]2CN1C(=O)c1ccccc1,1.13
3,COc1ccc(NN2C(C(O)c3ccc(I)cc3)C=CC3C(=O)N(C4CCCCC4)C(=O)C32)cc1 (stereo not given),0.792
4,O=C1O[C@H](c2ccccc2)[C@H](c2ccccc2)N2[C@H]1[C@@H](C(=O)N1CCN(c3ncccn3)CC1)[C@]1(C(=O)Nc3ccc(C#CCCO)cc31)[C@H]2c1ccc(O)cc1,0.422
5,CC1CC/C=C\[C@H]2OC34C=CCN(c5ccc(Cl)cc5)C(=O)[C@H]3N(CCCCCCO)C(=O)[C@]4(C)C2C(=O)O1 (stereo not given in full),0.747
6,O=C(NC1CC1)[C@@H]1c2ccccc2C(=O)N(Cc2cc(C(F)(F)F)cc(C(F)(F)F)c2)[C@H]1c1ccc(CO)cc1,-0.47
7,COc1ccc([Si](C)(C)[C@@H]2[C@@H](CC(=O)N3Cc4ccccc4C[C@H]3CO)O[C@]3(C(=O)N(Cc4ccc(N5CCOC5=O)cc4)c4ccccc43)[C@H]2C)cc1,-0.271
8,CN1C(=O)C2C(C1=O)C1C=C(CCCO)C2C(C2CC2)N1Cc1cccc(OC(F)(F)F)c1 (stereo not given),0.512
9,[N-]=[N+]=Nc1ccccc1[C@@H]1OC(c2ccc(OCCCO)cc2)=N[C@]1(Cc1ccccc1)C(=O)NCCN1CCOCC1,0.825
10,COC(=O)[C@@]1(Cc2ccccc2)N=C(c2ccc(OCCCO)cc2)O[C@H]1c1ccccc1CN=[N+]=[N-],0.652
11,Cc1ccc(N2C(=O)c3ccccc3[C@](C)(C(=O)NCCCN(C)C)[C@@H]2c2ccc(CO)cc2)nc1,0.451
12,CC(C)N1C(=O)C[C@@](C(=O)NCCN2CCOCC2)(c2ccc([N+](=O)[O-])cc2)[C@H]1c1ccc(CO)cc1,0.447
13,CN(C)CCCNC(=O)[C@@]1(Cc2ccccc2I)c2ccccc2C(=O)N(C2CCCCC2)[C@H]1c1ccc(CO)cc1,0.532
14,CC(C)N1C(=O)c2ccccc2[C@@H](C(=O)NCC(F)(F)F)[C@@H]1c1ccc(CO)cc1,0.53
15,CC(C)=C1C(=O)C(c2ccccc2)=C2CN3C(=O)N(CCc4ccccc4)C(=O)[C@]3(C)[C@H]21,1.13
16,COCCCNC(=O)[C@@]1(CCS(=O)(=O)c2ccccc2)COC(c2ccc(OCCCO)cc2)=N1,1.47
17,O=C1C2C=CC(C(O)C3CCCCC3)N(n3cnnc3)C2C(=O)N1Cc1ccccc1 (stereo not given),0.623
